This is an account of results in PubChem BioAssay (Tox21).

Records with an inconclusive call do not appear. Activity calls are given as the source filed them. The call rests on the fitted dose curve.

A short description of the test: qHTS assay to identify small molecule agonists or antagonists of the thyroid stimulating hormone receptor (TSHR) signaling pathway - wild type cell line counter screen (AID 1259384). The conditions noted are these: HEK293 wild type, cAMP HTRF counter-screen; series mostly up to 92.4 µM. From the text:
U.S. Tox21 Program National Center for Advancing Translational Sciences [NCATS] NIH Chemical Genomics Center [NCGC] U.S. Environmental Protection Agency [EPA] National Institutes of Environmental Health Sciences [NIEHS] National Toxicology Program [NTP] U.S. Food and Drug Administration [FDA] Tox21 Assay Overview: TSHR is the receptor for thyrotropin (thyroid stimulating hormone or TSH), a member of the glycoprotein hormone family. TSH is released by the anterior pituitary gland and is the main regulator of thyroid gland growth and development. Upon binding circulating thyrotropin, a G-protein signal cascade activates adenylyl cyclase and […] cAMP concentration is increased. cAMP is a key second messenger involved extensively in cellular signal transduction pathways associated with the majority of G-protein coupled receptors (GPCRs). The activation of these GPCRs by neurotransmitters, lipids, nucleotides, peptides and hormones results in the activation or the inhibition of plasma membrane-bound adenylate cyclase through heterotrimeric G-proteins. A cell-based TSHR-Hek293 assay can be used to identify TSHR agonists. To eliminate the false positive compounds identified from screening a cell-based TSHR-Hek293 cell line, cAMP assay in a wild type Hek293 cells was used as a counter screening.
Tox21 Assay Protocol Summary: Hek293 cells (wild type) were dispensed at 800 cells/4 uL/well in 1536-well white plates using a Multidrop dispenser. After the assay plates were incubated at a 37 C/5% CO2 incubator for 18 hrs, 23 nL of compounds dissolved in DMSO, positive controls or DMSO only was transferred to the assay plate by a pin tool, followed by 1 ul medium containing Ro20-1724. After 30 min of incubation at room temperature, 2.5 ul/well of cAMP-d2 and 2.5 ul/well of anti-cAMP-cryptate were added respectively into the assay plates using a Flying Reagent Dispenser. The plates were incubated at room temperature for 1 hr. The fluorescence intensity in the plates was measured using an Envision plate reader. Each test compound was measured at 15 concentrations and in triplicates.
Take `CN(N=O)c1ccccc1`: the compound was classed as inactive. Take `C#CC(C)(C)NC(=O)c1cc(Cl)cc(Cl)c1`: the call was inactive.

Take `[N-]=[N+]=[N-]`: the compound was classed as inactive. In the case of `O=c1[nH]c2ccccc2c(=O)o1`, the outcome was inactive. The same measure for `O=S(=O)(c1ccc(Cl)cc1)c1cc(Cl)c(Cl)cc1Cl`: “inactive”; for `COC(=O)c1ccccc1C(=O)OC`: “inactive”.

As to `CC(C)NC(=O)N1CC(=O)N(c2cc(Cl)cc(Cl)c2)C1=O`, the outcome was inactive. Turning to `CC(C)OC(=O)Nc1cccc(Cl)c1`, the result was inactive. The same measure for `O=c1[nH]c(=O)[nH]c(=O)[nH]1`: “inactive”; for `CON(C)C(=O)Nc1ccc(Cl)c(Cl)c1`: “inactive”; for `ClCc1cccnc1`: “inactive”. The same measure for `COC(=O)NS(=O)(=O)c1ccc(N)cc1`: “inactive”; for `Clc1ccccc1Cl`: “inactive”; for `Clc1cccc(Cl)c1Cl`: “inactive”. As to `CN(C)[C@@H]1C(=O)C(C(N)=O)=C(O)[C@@]2(O)C(=O)C3=C(O)c4c(O)cccc4[C@@](C)(O)[C@H]3C[C@@H]12`, the compound was called inactive. Consider `Nc1ccc(Oc2ccc(N)cc2)cc1`, for which the compound was called inactive. The same measure for `CCCN(CCC)N=O`: “inactive”; for `NCCc1ccc(O)cc1`: “inactive”; for `OCCN(CCO)CCO`: “inactive”. On to `c1ccc2c(c1)Oc1ccccc1O2`, for which the outcome was inactive. Next, `CCOC(=O)c1ccccc1C(=O)OCC`: “inactive”; `COc1ccc2c3c1O[C@H]1[C@@H](O)C=C[C@H]4[C@@H](C2)N(C)CC[C@@]341`: “inactive”.

For the compound `OC(O)C(Cl)(Cl)Cl`, the result was inactive. For `C1CN2CCN1CC2`, the compound was classed as inactive. The same measure for `O=NN1CCCCCCC1`: “inactive”; for `CC(=O)C=C(C)C`: “inactive”. As to `COC(=O)NC(=S)Nc1ccccc1NC(=S)NC(=O)OC`, the call was inactive. The same measure for `C=CCO`: “inactive”. Consider `CCN(CC)CCO`, for which the call was inactive. Next, `CCNc1nc(NC(C)(C)C)nc(SC)n1`: “inactive”; `Cc1cccc([N+](=O)[O-])c1`: “inactive”. `O=NN1CCCC1`: the result was inactive. The same measure for `O=[N+]([O-])c1ccc(Oc2ccc(Cl)cc2Cl)cc1`: “inactive”; for `CC(C)=C[C@@H]1[C@@H](C(=O)OCc2coc(Cc3ccccc3)c2)C1(C)C`: “inactive”; for `Cc1[nH]c(=O)n(C(C)(C)C)c(=O)c1Cl`: “inactive”. Take `c1ccc(-c2ccccc2)cc1`: the call was inactive. Take `CC(C)OC(=O)Nc1ccccc1`: the compound was classed as inactive.

As for `COP(N)(=O)SC` (stereo not given), the compound was called inactive. For `Cn1cc(-c2ccccc2)c(=O)c(-c2cccc(C(F)(F)F)c2)c1`, the result was inactive. Consider `C=CC(N)=O`, for which the compound was called inactive.
